In PubChem BioAssay AID1224861 (National Center for Advancing Translational Sciences (NCATS), 2016) one finds Potency data, which are given here for 14 compounds.

The structures appear in SMILES notation. Records with an inconclusive call do not appear. Entries that show only a call come without a potency. Calls of active or inactive are those of the source. Calls follow the shape of the dose curve; as a rule, active = well fitted cell-killing curve with a large enough effect; inconclusive = small, poorly fitted or top-dose-only effect, or effect the other way; inactive = flat fitted curve, though single readings scatter.

The nature of this assay: Compound cytotoxicity measured by an ATP content assay as a counter-screen for lead compounds in human astrocytes. Particulars: human astrocytes viability, ATP luminescence; series mostly up to 46.1 µM. As to the method:
National Center for Advancing Translational Sciences [NCATS] Johns Hopkins University School of Medicine Florida State University Assay Overview: Many compounds can cause cytotoxicity at high compound concentrations. […] The compound cytotoxicity may also cause side effects or toxicity in human. Thus, the compound cytotoxicity needs to be measured in each cell type and each compound incubation time - same as these in the compound screening assay. The compound cytotoxicity can be measured by cell viability assays such as the ATP content assay. We use an ATP content assay kit for cell viability measurement. It measures ATP content (level) in human astrocytes using a luminescence readout that is proportional to viable cell numbers. Decrease in the luminescence signal after the compound treatment indicates reduced cell viability and cell death caused by compound treatment.
Assay Protocol Summary: The medium for astrocytes contains AM basal medium (ScienCell, Cat.# 1801), AGS (ScienCell, Cat.# 1801), 10% FBS, and 1% Pen/Strep. The ATP content assay kit (PerkinElmer, Cat.# 6016731) was used to determine cell viability. The reagent was reconstituted and prepared as described by the manufacturer. Cells were seeded in 384- or 1536-well assay plates and cultured at 37 C with 5% CO2 for 16 to 20 hours. The typical cell seeding density in the 1536-well plate assay is 350 cells/well in 3 ul medium for astrocytes in the tissue cultured treated/PDL coated plates. Compounds were added to cells and incubated for a specific time such as 6, 24, or 72 hours before addition of the reagent mixture of the ATP content assay kit at 1:1 ratio. After incubation at room temperature for 10 minutes, the luminescence intensity in assay plates was measured using a ViewLux plate reader (PerkinElmer). […] The percentage inhibitions of the decreased cell viability by small molecules were then calculated that indicate compound cytotoxicity.
With `O=c1c2ccccc2[se]n1-c1ccccc1`, the Potency is 9.75 µM (active).
For `COc1cccc2c1C(=O)c1c(O)c3c(c(O)c1C2=O)C[C@@](O)(C(=O)CO)CC3OC1CC(N2CCOC(OC)C2)C(O)C(C)O1` (some centres undefined), the Potency entry is “inactive”.
With `COC1(CS(=O)c2ccccc2)CCN(CCc2c[nH]c3ccc(F)cc23)CC1` (centres undefined) the entry was “inactive”.
Consider `Cc1ccc([N+](=O)[O-])[c]2c1[O][Hg]2`, for which the Potency was 3.08 µM (active).
For `CN1CC[C@@]2(C)c3cc(OC(=O)Nc4ccccc4)ccc3N(C)[C@@H]12`, the Potency entry is “inactive”.
For `CC(C)N[C@@H]1CCn2c(=O)[nH]c3cccc(c32)[C@@H]1O`, the Potency result is “inactive”.
In the case of `CC(C)[N+](C)(CCC(C(N)=O)(c1ccccc1)c1ccccc1)C(C)C`, the Potency result was “inactive”.
For the compound `O=C1CCC[C@@H]2[C@H]3CCCN4CCC[C@@H](CN12)[C@@H]34`, the Potency result is “inactive”.
For the compound `O=C(Nc1ccc(Br)cc1)c1cc(Br)cc(Br)c1O`, the Potency was 15.5 µM (active).
Turning to `Oc1ccc([C@H]2CNCc3c2ccc(O)c3O)cc1O`, the Potency entry was “inactive”.
On to `CC[n+]1c(-c2ccccc2)c2cc(N)ccc2c2ccc(N)cc21`, for which the Potency result is “inactive”.
For `CC(O)CN1CCN(CC(=O)[O-])CCN(CC(=O)[O-])CCN(CC(=O)[O-])CC1.[Gd+3]` (centres undefined), the Potency result was “inactive”.
Regarding `COP(=S)(OC)SCN1C(=O)c2ccccc2C1=O`, the Potency entry is “inactive”.
With `O=C1C=CC[C@@H]2[C@H]3CCCN4CCC[C@@H](CN12)[C@@H]34`, the Potency result is “inactive”.
